Assay [1] in a line: compounds binding Alexa647 anti-His antibody – biochemical, small-molecule microarray, 635 nm fluorescence, artefact control for SMM control protein annotation, primary screen (AID 1128).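 Further: score merges feature fluorescence with signal-to-noise for each printed compound spot.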 To be noted: higher = more signal.
The subject of assay [2] is Human papillomavirus type 1a E7 protein (residues 1-88). Kind of assay: HPV1a E7 small-molecule binders, primary screen, biochemical, small-molecule microarray, residues 1-88, 635 nm (AID 1129). The settings on record: small-molecule microarray binding, fluorescence 635 nm; higher = more signal.
In assay [3] the target is Focal adhesion kinase 1 (Homo sapiens) (UniProt Q05397). Kind of assay: PTK2 protein binding on printed compound slides – biochemical, small-molecule microarray, 635/667 nm fluorescence, BSA, DTT, primary screen (AID 1130).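 Further: composite of spot emission at 667 nm and signal to noise over triplicate slides.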 To be noted: 635 nm fluorescence, higher = more signal.
In assay [4] the test system is Fibrinogen (Alexa647-labelled). Kind of assay: Alexa647-fibrinogen binding to printed small molecules – biochemical, small-molecule microarray, 635/667 nm fluorescence, artefact control for SMM control-protein annotation, profiling panel (AID 1131).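 Further: z-score merges 667 nm fluorescence with per-spot signal-to-noise over triplicate slides.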 To be noted: fibrinogen-A647 binding fluorescence, higher = more signal.
For assay [5], the target named is Follistatin (Homo sapiens) (UniProt P19883). Kind of assay: FST protein binding to printed compounds – biochemical, small-molecule microarray, 635/667 nm fluorescence, primary screen (AID 1132). To be noted: 635 nm fluorescence, higher = more signal.
The target in assay [6] is Fibroblast growth factor 2 (Homo sapiens) (UniProt P09038). The experiment in a line: basic fibroblast growth factor binding to printed compounds – biochemical, small-molecule microarray, 635/667 nm fluorescence, primary screen (AID 1133). The settings on record: FGF2, fluorescence 635/667, higher = more signal.
Assay [7] can be described thus: JC-1 mitochondrial potential readout, lung cancer cells – cell-based, A549, JC-1 fluorescence, basal, 24 h, 100 nL, profiling panel (AID 1138).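 Further: A549 lung adenocarcinoma cells under basal conditions with no added stimulus; test concentration not given here.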 The settings on record: higher = more signal.
Assay [8] deals with Lefty1. The experiment in a line: Lefty1 protein binding to printed compounds – biochemical, small-molecule microarray, 635/667 nm fluorescence, primary screen (AID 1139). To be noted: fluorescence 635/667, higher = more signal.
Assay [9] concerns wheat germ agglutinin (Triticum aestivum), Alexa647-labelled. The experiment in a line: Alexa647-WGA lectin binding to printed small molecules – biochemical, small-molecule microarray, 635/667 nm fluorescence, artefact control for SMM control-protein annotation, profiling panel (AID 1140).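 Further: score merges 667 nm feature emission with signal to noise over triplicate slides.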 To be noted: WGA-A647 binding, 635 nm fluorescence, higher = more signal.
The target of assay [10] is Luciferin 4-monooxygenase (Photinus pyralis) (UniProt P08659). The experiment in a line: inhibition of purified Photinus pyralis luciferase – biochemical, luminescence, purified enzyme, 2006 set, primary screen (AID 1141).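 Further: cell-free assay with purified firefly luciferase at 100 ng per well in PBS; test concentration not given here.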 To be noted: purified firefly luciferase, SteadyGlo luminescence, 30 min; higher = more signal, called active from +8 up or from −8 down.
Assay [11] deals with Wnt5a (protein binding on small-molecule microarray). The experiment in a line: small molecules binding Wnt5a protein – biophysical, small-molecule microarray, 635/667 nm fluorescence, primary screen (AID 1142).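 Further: fluorescence read at 667 nm with signal to noise per printed feature.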 The settings on record: 635 nm fluorescence, higher = more signal.
Assay [12] is described as follows: ATP-based viability of Huh7 replicon cells – cell-based, CellTiter-Glo luminescence, basal, 48 h, cytotoxicity control for HCV replication inhibitor project, primary screen (AID 1143).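 Further: Huh7 hepatoma cells carrying a hepatitis C replication reporter with no stimulus; test concentration not given here.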 To be noted: higher = more signal, called active from +8 up or from −8 down. In general terms: A replicon is a self-replicating genome or part of one, used to study replication in cells.

Assay [13] in a line: basal CRE-LacZ reporter activity in PC12 – cell-based, unstimulated, primary screen (AID 1145). To be noted: no forskolin, luminescence, 4.5 h, higher = more signal, called active from +8 up or from −8 down.
Assay [14] can be described thus: forskolin-driven CRE-LacZ activity in PC12 – cell-based, CRE-LacZ reporter, forskolin-stimulated, primary screen (AID 1146).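 Further: PC12 cells with 6xCRE LacZ reporter stimulated by forskolin 10 µM; beta-galactosidase reporter signal reflecting CREB driven transcription.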 The settings on record: luminescence, 4.5 h, higher = more signal, called active from +8 up or from −8 down.
Assay [15] concerns the target Streptavidin (Streptomyces avidinii) (UniProt P22629). Kind of assay: compounds binding control protein streptavidin – biophysical, small-molecule microarray, 635/667 nm fluorescence, artefact control for SMM compound annotation, primary screen (AID 1147).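 Further: signal reflects streptavidin binding to arrayed compounds as a control protein.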 To be noted: higher = more signal.
A short description of assay [16]: probe aInhba binding on compound microarray – biochemical, small-molecule microarray, 635/667 nm fluorescence, primary screen (AID 1148).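 Further: score merges 667nm spot fluorescence with signal-to-noise for antibody binding to printed compounds.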 To be noted: higher = more signal.
Assay [17] has as its target Torsin-1A (Homo sapiens) (UniProt O14656). Kind of assay: TOR1A wild-type binding on microarray – cell lysate, small-molecule microarray, lysate, 635/667 nm, primary screen (AID 1149). To be noted: COS7 hTOR1A-WT lysate, 635 nm fluorescence, higher = more signal.
The target is the same in assay [18]. Kind of assay: torsin A mutant lysate binding on microarrays – cell lysate, small-molecule microarray, COS7 lysate, 635/667 nm fluorescence, primary screen (AID 1150).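 Further: score pools 667 nm emission and signal to noise measuring lysate protein binding.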 To be noted: COS7 hTOR1A mutant lysate, 635 nm fluorescence, higher = more signal.
Assay [19] deals with Sonic hedgehog protein (Shh). The experiment in a line: Sonic hedgehog microarray binding compounds – biochemical, small-molecule microarray, 635/667 nm fluorescence, primary screen (AID 1151).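 Further: Shh protein binding to compounds spotted on small-molecule microarray slides; score combines spot fluorescence intensity with signal-to-noise across triplicate slides.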 The settings on record: 635 nm fluorescence, higher = more signal.

Activity calls are given as the source filed them.

Chain of Torsin-1A (Homo sapiens) (O14656 whole entry, looked up): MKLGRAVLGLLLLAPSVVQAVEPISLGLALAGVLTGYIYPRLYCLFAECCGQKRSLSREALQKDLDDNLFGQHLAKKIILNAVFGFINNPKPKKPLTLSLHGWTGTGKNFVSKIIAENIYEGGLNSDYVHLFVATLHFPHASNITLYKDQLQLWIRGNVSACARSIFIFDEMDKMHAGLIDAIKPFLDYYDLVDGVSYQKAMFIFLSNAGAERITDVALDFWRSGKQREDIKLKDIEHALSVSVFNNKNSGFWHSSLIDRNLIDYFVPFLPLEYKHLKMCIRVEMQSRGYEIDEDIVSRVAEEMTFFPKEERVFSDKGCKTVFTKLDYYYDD
Chain of Fibroblast growth factor 2 (Homo sapiens) (P09038 whole entry, looked up): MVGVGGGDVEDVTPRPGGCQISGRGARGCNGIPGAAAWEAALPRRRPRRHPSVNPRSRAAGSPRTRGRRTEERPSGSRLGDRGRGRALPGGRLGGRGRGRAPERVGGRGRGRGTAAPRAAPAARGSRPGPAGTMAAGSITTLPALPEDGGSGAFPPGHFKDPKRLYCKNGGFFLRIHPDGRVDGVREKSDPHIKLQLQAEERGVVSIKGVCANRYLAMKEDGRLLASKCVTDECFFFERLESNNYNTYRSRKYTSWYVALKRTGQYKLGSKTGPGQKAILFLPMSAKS
Chain of Streptavidin (Streptomyces avidinii) (P22629 whole entry, looked up): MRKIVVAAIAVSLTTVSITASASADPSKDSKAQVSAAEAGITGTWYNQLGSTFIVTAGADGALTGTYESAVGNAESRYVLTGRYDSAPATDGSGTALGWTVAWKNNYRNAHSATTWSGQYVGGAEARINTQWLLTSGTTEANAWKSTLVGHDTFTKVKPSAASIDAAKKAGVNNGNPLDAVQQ
Chain of Follistatin (Homo sapiens) (P19883 whole entry, looked up): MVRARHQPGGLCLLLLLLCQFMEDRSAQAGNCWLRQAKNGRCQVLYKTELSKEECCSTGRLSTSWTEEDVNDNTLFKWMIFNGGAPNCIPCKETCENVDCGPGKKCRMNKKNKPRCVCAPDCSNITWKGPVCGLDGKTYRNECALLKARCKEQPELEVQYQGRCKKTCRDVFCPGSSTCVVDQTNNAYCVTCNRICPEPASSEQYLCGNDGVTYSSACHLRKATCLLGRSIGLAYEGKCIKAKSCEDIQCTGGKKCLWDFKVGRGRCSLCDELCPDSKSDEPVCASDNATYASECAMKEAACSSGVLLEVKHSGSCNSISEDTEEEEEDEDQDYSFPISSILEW
Chain of Focal adhesion kinase 1 (Homo sapiens) (Q05397 whole entry, looked up): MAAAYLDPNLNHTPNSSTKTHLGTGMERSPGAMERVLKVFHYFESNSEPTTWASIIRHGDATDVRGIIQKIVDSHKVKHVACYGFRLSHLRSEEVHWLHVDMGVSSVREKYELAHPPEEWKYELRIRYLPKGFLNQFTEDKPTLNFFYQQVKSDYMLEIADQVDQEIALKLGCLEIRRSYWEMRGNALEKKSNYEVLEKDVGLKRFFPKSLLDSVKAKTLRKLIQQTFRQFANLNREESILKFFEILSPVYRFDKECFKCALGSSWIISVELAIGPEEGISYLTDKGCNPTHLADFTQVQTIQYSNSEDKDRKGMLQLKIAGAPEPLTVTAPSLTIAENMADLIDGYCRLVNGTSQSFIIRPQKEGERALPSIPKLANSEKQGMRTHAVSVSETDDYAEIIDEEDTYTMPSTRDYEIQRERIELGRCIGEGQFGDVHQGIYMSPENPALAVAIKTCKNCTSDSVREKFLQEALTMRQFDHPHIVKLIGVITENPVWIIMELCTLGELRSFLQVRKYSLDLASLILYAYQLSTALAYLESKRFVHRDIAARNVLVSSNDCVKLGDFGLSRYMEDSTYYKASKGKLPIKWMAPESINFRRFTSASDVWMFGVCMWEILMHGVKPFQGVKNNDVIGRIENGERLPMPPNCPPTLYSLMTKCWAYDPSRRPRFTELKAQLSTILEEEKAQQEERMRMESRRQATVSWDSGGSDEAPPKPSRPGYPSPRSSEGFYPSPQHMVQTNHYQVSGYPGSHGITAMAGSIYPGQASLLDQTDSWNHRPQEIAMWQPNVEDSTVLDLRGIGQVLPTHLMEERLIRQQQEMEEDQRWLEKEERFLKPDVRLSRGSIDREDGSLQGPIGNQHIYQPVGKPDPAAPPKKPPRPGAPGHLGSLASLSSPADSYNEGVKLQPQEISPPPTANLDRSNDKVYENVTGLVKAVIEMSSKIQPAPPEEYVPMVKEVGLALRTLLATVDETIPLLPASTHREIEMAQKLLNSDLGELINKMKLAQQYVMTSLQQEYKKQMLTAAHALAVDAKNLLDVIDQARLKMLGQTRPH
Chain of Luciferin 4-monooxygenase (Photinus pyralis) (P08659 whole entry, looked up): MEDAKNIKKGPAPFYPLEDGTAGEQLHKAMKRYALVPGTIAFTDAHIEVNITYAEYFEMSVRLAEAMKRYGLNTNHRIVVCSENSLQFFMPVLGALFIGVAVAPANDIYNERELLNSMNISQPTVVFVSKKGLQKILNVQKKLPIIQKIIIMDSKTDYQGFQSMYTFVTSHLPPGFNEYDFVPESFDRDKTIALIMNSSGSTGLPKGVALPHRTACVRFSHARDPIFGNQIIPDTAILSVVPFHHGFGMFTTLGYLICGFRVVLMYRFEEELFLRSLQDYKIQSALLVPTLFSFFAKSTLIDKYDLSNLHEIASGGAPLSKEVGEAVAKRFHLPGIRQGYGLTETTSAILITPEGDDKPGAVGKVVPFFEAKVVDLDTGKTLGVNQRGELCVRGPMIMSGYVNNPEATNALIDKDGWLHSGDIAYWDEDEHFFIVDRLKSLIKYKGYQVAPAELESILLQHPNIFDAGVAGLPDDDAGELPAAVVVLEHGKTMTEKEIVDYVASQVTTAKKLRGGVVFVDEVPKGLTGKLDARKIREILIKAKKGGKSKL

In the case of `[N-]=[N+]=NCc1ccccc1C[C@@]1(C(=O)N2CCOCC2)N=C(c2ccc(OCCCO)cc2)O[C@@H]1c1ccccc1N=[N+]=[N-]`, the composite z-score was 1.8 in assay [1]; 1.22 in assay [2]; 0.662 in assay [3]; 0.9 in assay [4]; 1.12 in assay [5]; 0.267 in assay [6]. The composite z-score in assay [8] is -0.123; in assay [9], 1.37; in assay [11] it was 0.994; in assay [15], 1.43; in assay [16] it was 0.421; in [17], 0.783. Also, the results for the composite z-score in [18] and in assay [19] were 0.987 and 0.144, respectively. Also, the z-score in [7] was 1.4; in [10], -8.34 (active); in assay [12], -3.63 (inactive); in assay [13], 0.218 (inactive); in assay [14], -1.23 (inactive).

Regarding `C=CCN1C(=O)[C@@]2(O[C@@H](CCn3cc([C@H](O)c4ccccc4)nn3)[C@H]([Si](C)(C)c3ccc(OC)cc3)[C@H]2C)c2cc(N3CCOC3=O)ccc21`, the composite z-score is 1.34 in assay [1]; 1.16 in assay [2]; 0.533 in assay [3]; -0.285 in assay [4]; 0.0302 in assay [5]; 0.0085 in assay [6]. Also, the composite z-score in assay [8] was -0.192; in [9], -0.605; in assay [11], -0.0882; in [15] it was -0.349; in assay [16], -0.157; in assay [17], 0.0712. Besides, the composite z-score in assay [18] is 0.557; in assay [19], 0.185. In addition, the z-score in assay [7] was 0.899; in assay [10] it was -0.731 (inactive); in assay [12], -6.15 (inactive); in assay [13] it was 8.19 (active); in assay [14], -1.73 (inactive).

With `CO[C@@H]1COC(=O)[C@@H]2CCCN2C(=O)CC=C[C@@H](C)[C@H](OC)COC(=O)[C@@H]2CCCN2C(=O)CC=C[C@H]1C`, the composite z-score in [1] was -0.775; in assay [2], -1.7; in [3], -0.191; in assay [4] it was -1.15; in assay [5], 1.34; in assay [6], 1.58. Further, the composite z-score was 1.31 in assay [8]; -0.949 in assay [9]; -0.137 in assay [11]; -0.613 in assay [15]; -0.179 in assay [16]; 0.985 in assay [17]. The composite z-score in [18] stood at 0.306; in assay [19] it was 2.1. The z-score in assay [7] was 1.01; in assay [10] it was -1.44 (inactive); in assay [12] it was -0.381 (inactive); in [13], -0.292 (inactive); in assay [14], -0.559 (inactive).

For the compound `C=CC[C@@]12N=C(c3ccc(OCCCO)cc3)O[C@@H]1c1ccccc1CN(Cc1ccccc1)C2=O`, the composite z-score in assay [1] was found to be 2.93; in [2], 1.18; in assay [3] it was 1.05; in assay [4], 0.639; in assay [5], 1.33; in assay [6] it was 0.761. The composite z-score in assay [8] was 0.239; in [9] it was 0.65; in assay [11], 0.509; in assay [15], -0.0929; in assay [16], 0.174; in assay [17], 0.376. The composite z-score in [18] is 0.294; in assay [19], 1.91. Moreover, the z-score in assay [7] is -0.309; in assay [10] it was -1.79 (inactive); in [12] it was -4.89 (inactive); in assay [13], 2.16 (inactive); in assay [14], -2.5 (inactive).

Consider `C[C@@H]1CC[C@H]2C(=O)N3[C@@H](CC[C@@H](C)[C@@H]3c3cccc(N4CCOCC4)c3)C(=O)N2[C@H]1c1cccc(N2CCOCC2)c1`, for which the composite z-score in assay [1] is 0.181; in assay [2], 0.978; in assay [3] it was 0.0379; in [4], 0.815; in [5], 1.16; in assay [6], 1.16. In addition, the composite z-score in [8] was 1.47; in assay [9], 0.964; in assay [11] it was -0.0915; in [15], 0.766; in [16] it was -0.278; in assay [17], 1.38. Besides, the composite z-score in [18] was found to be 0.312; in [19], 0.106. Besides, the z-score in assay [7] is 1.05; in [10] it was -1.23 (inactive); in assay [12] it was -0.334 (inactive); in [13], 9.59 (active); in [14], -0.84 (inactive).

For the origin of these results see PubChem BioAssay.
